From PubChem
NS1 inh: blocks influenza NS1 protein function; Potency, µM (doses to about 46.1 µM); hit rate 0.4% among 270,000; AID 2326; calls by dose curve; note: actives are rising curves; nearly all actives have a fitted effect of over 50% in size
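Read-out: OD600 growth recovery of NS1-expressing budding yeast. Cells grown overnight at 30C in -URA glucose medium, washed, resuspended and diluted 1:100 in 2% galactose assay medium, pH 6.0. Same strain lacking NS1 served as positive control.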
Pf growth 96h: P. falciparum growth inhibition at 96 hours | hit rate 6.9% among 320,000 | Potency, µM (series often up to 28.7 µM), most hits filed as inhibitors | P. falciparum luciferase reporter growth, 96 h
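Infected RBCs, 2% Hct / 0.05% parasitemia final; luciferase-reporter P. falciparum; cpd 96 h, 37 C, 5% CO2; luciferase detection reagent; luminescence.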
Shiga inhibitor: inhibitors of Shiga toxin in Vero cells. Vero cells, Shiga toxin protein synthesis inhibition reporter. inhibition, % at 38.7 µM. hit rate 9.2% among 290,000. AID 2315; in the data active = inhibition mostly above about 28%, no sharp cut-off; inactive = mostly below about 43%
Pf growth 48h: P. falciparum growth inhibition at 48 hours (one generation). P. falciparum luciferase growth in erythrocytes, 48 h. Potency, µM (titrated, usually from 28.7 µM), most hits filed as inhibitors. hit rate 5.9% among 310,000
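In quantitative HTS format, infected erythrocytes bearing luciferase-reporter parasites were treated for a single generation at 37 C. Luminescence after adding detection reagent served as the growth measure.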
CHX counter: counter-screen hit for Shiga toxin inhibitors, cycloheximide; cell reporter, cycloheximide protein synthesis inhibition counterscreen; max response, %; hit rate 12% among 300,000; AID 2314; in the data active = max response mostly above about 13%, no sharp cut-off; inactive = mostly below about 14%; note: read at 38.3 µM for the half of the compounds with a filed dose
Hits are given with their value. Only some compounds are listed: those with a hit (about 21% of all), similar ones and a draw of the others. Unless noted, calls come from the whole dose curve; as a rule, active = well fitted inhibition curve with a large enough effect; inconclusive = small, poorly fitted or top-dose-only effect, or another doubt; inactive = no such curve, though single readings can be large or run the other way.

Screening COc1ccc(C(=O)O)cc1S(=O)(=O)Nc1ccc(C)cc1 returned Pf growth 96h inactive, Shiga inhibitor inactive, Pf growth 48h inactive and CHX counter inactive.
`c1ccc(-c2noc(C34CC5CC(CC(C5)C3)C4)n2)nc1` gave NS1 inh inactive, Pf growth 96h inactive, Shiga inhibitor 100, Pf growth 48h inconclusive and CHX counter 34.
Screening C#CCOCCOCCOCCNc1nc(N2CCN(C(=O)Cn3cc(CCCN=C(N)N)nn3)CC2)nc(N2CCN(C(=O)[C@H](CCCCN)n3cc(CCC(=O)O)nn3)CC2)n1 returned Pf growth 96h inconclusive and Pf growth 48h inactive.
Screening O=C(Cn1nnc(-c2ccccc2Cl)n1)NCc1ccc2c(c1)OCO2 returned NS1 inh inactive, Pf growth 96h inactive, Shiga inhibitor inactive, Pf growth 48h inactive and CHX counter inactive.
Screening Oc1ccc(C2CNCc3sccc32)cc1O (configuration not stated) returned NS1 inh inactive, Pf growth 96h inconclusive and Pf growth 48h 13µM.
CNc1c([N+](=O)[O-])cnn1-c1ccc(Cl)cc1Cl was read as NS1 inh inactive, Pf growth 96h inactive, Shiga inhibitor inactive, Pf growth 48h inactive and CHX counter inactive.
`O=C(NCc1ccc(F)cc1)c1ccc(NC(=O)C2CCCO2)cc1` (configuration not stated) gave NS1 inh inactive, Pf growth 96h inactive, Shiga inhibitor inactive, Pf growth 48h inactive and CHX counter inactive.
`C/C(=N\Nc1nc2ccccc2nc1C)c1ccccc1O` gave NS1 inh inactive, Pf growth 96h 1.2µM, Shiga inhibitor inactive, Pf growth 48h inconclusive and CHX counter inactive.
O=C(CN1CCC(O)(c2cccc(F)c2)CC1)NCCc1c[nH]c2ccccc12 was read as NS1 inh inactive, Pf growth 96h inactive, Shiga inhibitor inactive, Pf growth 48h inconclusive and CHX counter inactive.
O=C(Cc1c(C(=O)O)[nH]c2ccc(Cl)cc12)Nc1ccc2c(c1)OCCO2 was read as NS1 inh inactive, Pf growth 96h inactive, Shiga inhibitor inactive, Pf growth 48h inactive and CHX counter inactive.
For COc1cc2c(cc1Cl)/C(=C\CCN(C)C)c1ccccc1S2 the results were NS1 inh inactive, Pf growth 96h 10µM, Shiga inhibitor inactive, Pf growth 48h 10µM and CHX counter inactive.
`CNc1ncc(C(=O)c2ccc(Br)cc2)s1` gave NS1 inh inactive, Pf growth 96h inactive, Shiga inhibitor 81, Pf growth 48h inactive and CHX counter 44.
CC(C)(C)NC(=O)c1ccc2c(c1)N(CC(=O)N1CCN(c3ccc(F)cc3)CC1)C(=O)C(C)(C)O2 was read as NS1 inh inactive, Shiga inhibitor inactive, Pf growth 48h 10µM and CHX counter inactive.
COc1cccc(CN2CC(C(=O)NCCCc3ccncc3)CCC2=O)c1 (configuration not stated) was read as NS1 inh inactive, Pf growth 96h 12µM, Shiga inhibitor inactive, Pf growth 48h inactive and CHX counter inactive.
For Cc1cccc(NC(=O)c2ccc(COc3ccccc3)o2)n1 the results were NS1 inh inactive, Pf growth 96h inactive, Shiga inhibitor 39.7, Pf growth 48h inactive and CHX counter 16.3.
Screening CCOC(=O)c1sc(=NC(=O)c2cccc(Br)c2)n(C)c1C returned NS1 inh inactive, Pf growth 96h inactive, Shiga inhibitor inactive, Pf growth 48h inactive and CHX counter 20.
For CCN(CC)C(=O)c1cc(C(C)(C)C)c(O)c(C(C)(C)C)c1 the results were NS1 inh inactive, Pf growth 96h 10µM, Shiga inhibitor inactive, Pf growth 48h inconclusive and CHX counter inactive.
Screening N#Cc1ccc(C23CC4(C2)[C@H](CN(Cc2ccc(C(F)(F)F)cc2)[C@@H]4c2ccccc2)C3c2ccc(Cl)nc2)cc1 (some centres not stated) returned NS1 inh inactive, Pf growth 96h 13µM, Shiga inhibitor inactive, Pf growth 48h 12µM and CHX counter inactive.
For O=c1ccn(C2OC(COP(=O)(O)OC3C(CO)OC(n4ccc(=O)[nH]c4=O)C3O)C(O)C2O)c(=O)[nH]1 (configuration not stated) the results were Pf growth 96h inactive and Pf growth 48h inactive.
Screening CSc1ncc(CN2CCN(C3CCCCC3)C(CCO)C2)cn1 (configuration not stated) returned NS1 inh inactive, Pf growth 96h inconclusive, Shiga inhibitor inactive, Pf growth 48h inactive and CHX counter inactive.
Screening CCCCCCC(=O)N/N=C/Cc1ccccc1 returned NS1 inh inactive, Pf growth 96h inactive, Shiga inhibitor inactive, Pf growth 48h inactive and CHX counter inactive.
Screening CC[C@H](C)[C@H](NC(=O)[C@H](Cc1ccc(O)cc1)NC(=O)[C@H](Cc1cnc[nH]1)NC(=O)[C@H](CCCNC(=N)N)NC(=O)[C@H](CC(C)C)NC(=O)[C@H](C)NC(=O)[C@H](CO)NC(=O)[C@H](Cc1ccc(O)cc1)NC(=O)[C@H](Cc1ccc(O)cc1)NC(=O)[C@H](CCCNC(=N)N)NC(=O)[C@H](C)NC(=O)[C@H](CCSC)NC(=O)[C@H](CC(=O)O)NC(=O)[C@H](CCC(=O)O)NC(=O)[C@H](C)NC(=O)[C@@H]1CCCN1C(=O)[C@H](C)NC(=O)[C@H](CC(=O)O)NC(=O)[C@H](CCC(=O)O)NC(=O)CNC(=O)[C@@H]1CCCN1C(=O)[C@H](CC(N)=O)NC(=O)[C@H](CC(=O)O)NC(=O)[C@@H]1CCCN1C(=O)[C@H](CCCCN)NC(=O)[C@H](CO)NC(=O)[C@@H]1CCCN1C(=O)[C@@H](N)Cc1ccc(O)cc1)C(=O)N[C@@H](CC(N)=O)C(=O)N[C@@H](CC(C)C)C(=O)N[C@H](C(=O)N[C@H](C(=O)N[C@@H](CCCNC(=N)N)C(=O)N[C@@H](CCC(N)=O)C(=O)N[C@@H](CCCNC(=N)N)C(=O)N[C@@H](Cc1ccc(O)cc1)C(N)=O)[C@@H](C)O)[C@@H](C)CC returned Shiga inhibitor inactive and CHX counter inactive.
Screening Cc1cc(=O)[nH]c2ccc(S(=O)(=O)NC3CCCCC3)cc12 returned NS1 inh inactive, Pf growth 96h 10.4µM, Shiga inhibitor inactive, Pf growth 48h inactive and CHX counter inactive.
Screening COc1ccc(C(=O)C(CCC(CNC(C)(C)C)C(=O)c2ccc(OC)cc2)CNC(C)(C)C)cc1 (configuration not stated) returned NS1 inh inactive, Pf growth 96h inconclusive, Shiga inhibitor inactive, Pf growth 48h 7.4µM and CHX counter inactive.
Screening C/C(=N/Nc1nc(C)cc(=O)[nH]1)C(=O)O returned NS1 inh inactive.
For O=C(NCC1CCN(c2ccc(S(=O)(=O)N3CCOCC3)cc2)CC1)Nc1ccccc1 the results were NS1 inh inactive, Pf growth 96h inconclusive, Shiga inhibitor inactive, Pf growth 48h inconclusive and CHX counter inactive.
COC(=O)Cc1ccc2c3ccccc3n(C)c2c1 was read as NS1 inh inactive, Pf growth 96h inactive, Shiga inhibitor inactive, Pf growth 48h inactive and CHX counter 25.
N=c1c2c(-c3ccccc3)c(-c3ccccc3)n(Cc3ccco3)c2ncn1CCCn1ccnc1 was read as NS1 inh inactive, Pf growth 96h inconclusive, Shiga inhibitor inactive, Pf growth 48h 1.9µM and CHX counter inactive.
`CC(=O)c1ccc(S(=O)(=O)N(C)CC(=O)NCC2CCCCC2)cc1` gave NS1 inh inactive, Pf growth 96h inactive, Shiga inhibitor 53.4, Pf growth 48h inactive and CHX counter inactive.
Screening COc1ccc(C2=C(N)c3ccccc3C2=O)cc1 returned NS1 inh inactive, Pf growth 96h 10.4µM, Shiga inhibitor inactive, Pf growth 48h inactive and CHX counter 42.3.
For CC(=O)c1ccc(N(C(=O)Cn2nnc3ccccc32)C(C(=O)NCc2ccccc2)c2ccccn2)cc1 (configuration not stated) the results were NS1 inh inactive, Pf growth 96h inactive, Shiga inhibitor 76.4, Pf growth 48h inactive and CHX counter 47.4.
For CC1CCC(C(C)C)C(OC(=O)COC(=O)c2ccc(=O)[nH]c2)C1 (configuration not stated) the results were NS1 inh inactive, Pf growth 96h inactive, Shiga inhibitor inactive, Pf growth 48h inactive and CHX counter inactive.
Screening O=C(Cn1c(=O)c2c(ncn2Cc2ccccc2)n(Cc2ccccc2)c1=O)N1CCc2ccccc21 returned NS1 inh inactive, Shiga inhibitor inactive, Pf growth 48h 3.29µM and CHX counter inactive.
Screening Cc1ccc(NC(=O)Nc2nc3ccccc3s2)cc1NC(=O)Nc1nc2ccccc2s1 returned NS1 inh inactive, Pf growth 96h 2.62µM, Shiga inhibitor inactive, Pf growth 48h 2.08µM and CHX counter inactive.
C=CCOc1c(Br)cc(/C=C2/C(=O)ON=C2C)cc1OC was read as NS1 inh inactive, Pf growth 96h inactive, Shiga inhibitor inactive, Pf growth 48h inactive and CHX counter inactive.
For CN(C)c1ccc(C2N3CC4(C)CN2CC(C)(C3)C4O)cc1 (configuration not stated) the results were NS1 inh inactive, Pf growth 96h 4.7µM, Shiga inhibitor inactive and CHX counter inactive.
Screening O=C(NC(Cc1cc(=O)[nH]c2ccccc12)C(=O)O)c1ccc(Cl)cc1 (configuration not stated) returned Pf growth 96h inactive and Pf growth 48h inactive.
O=C(Cn1c(=O)n(-c2ccccc2)c(=O)c2sccc21)NCc1ccccc1 was read as Pf growth 96h inactive, Shiga inhibitor inactive, Pf growth 48h inactive and CHX counter inactive.
